# Measurements published in PubChem BioAssay AID1159580 (chemical genetic matrix, 2015).
# Among all 5,500 compounds or so, about 2,000 (36%) were called active. About 18% were inconclusive and are not listed. The list shows a part of the results. Unmarked numbers belong to inactive results. Cut-off read from the data, not from the text of the source: active = normalized growth mostly below about 0.91 (no sharp cut-off); inconclusive = no clear call, values can overlap the other calls; inactive = mostly above about 0.92.
# Test: chemical genetic growth profiling, strain panel (AID 1159580);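 note: tested at 20 µM; growth read once vehicle control cultures reached saturation at 30 °C; 1 = growth at the plate median or of vehicle wells; lower values mean less growth of the strain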
# Settings: S. cerevisiae deletion strains, growth OD
smiles,measurement,setting,value
CCC(C)c1ccccc1NC(=O)c1cc2cccc([N+](=O)[O-])c2[nH]1 (stereo unspecified),normalized growth,"locus YAR019C, strain CDC15, stronger effect = lower value",0.932
same,normalized growth,"locus YBL105C, strain PKC1, stronger effect = lower value",0.914
same,normalized growth,"locus YBR135W, strain CKS1, stronger effect = lower value",0.912
same,normalized growth,"locus YBR136W, strain MEC1, stronger effect = lower value",0.923
same,normalized growth,"locus YBR160W, strain CDC28, stronger effect = lower value",0.924
same,normalized growth,"locus YDL017W, strain CDC7, stronger effect = lower value",0.928
same,normalized growth,"locus YDL028C, strain MPS1, stronger effect = lower value",0.92
same,normalized growth,"locus YDL101C, strain DUN1, stronger effect = lower value",0.949
same,normalized growth,"locus YDL108W, strain KIN28, stronger effect = lower value",0.921
same,normalized growth,"locus YDL132W, strain cdc53, stronger effect = lower value",0.896
same,normalized growth,"locus YDL214C, strain PRR2, stronger effect = lower value",0.904
same,normalized growth,"locus YDR052C, strain DBF4, stronger effect = lower value",0.965
same,normalized growth,"locus YDR054C, strain cdc34, stronger effect = lower value",0.957
same,normalized growth,"locus YDR226W, strain ADK1, stronger effect = lower value",0.936
same,normalized growth,"locus YDR477W, strain SNF1, stronger effect = lower value",0.792
same,normalized growth,"locus YER123W, strain YCK3, stronger effect = lower value",0.851
same,normalized growth,"locus YER133W, strain GLC7, stronger effect = lower value",0.893
same,normalized growth,"locus YFL009W, strain cdc4, stronger effect = lower value",0.906
same,normalized growth,"locus YFL029C, strain CAK1, stronger effect = lower value",0.925
same,normalized growth,"locus YFR003C, strain YPI1, stronger effect = lower value",0.93
same,normalized growth,"locus YFR019W, strain FAB1, stronger effect = lower value",0.978
same,normalized growth,"locus YFR028C, strain CDC14, stronger effect = lower value",0.967
same,normalized growth,"locus YGR040W, strain KSS1, stronger effect = lower value",0.826
same,normalized growth,"locus YGR052W, strain FMP48, stronger effect = lower value",0.867
same,normalized growth,"locus YGR092W, strain DBF2, stronger effect = lower value",0.7
same,normalized growth,"locus YHR030C, strain SLT2, stronger effect = lower value",0.543 (active)
same,normalized growth,"locus YHR079C, strain IRE1, stronger effect = lower value",0.219 (active)
same,normalized growth,"locus YHR082C, strain KSP1, stronger effect = lower value",0.905
same,normalized growth,"locus YHR205W, strain SCH9, stronger effect = lower value",0.964
same,normalized growth,"locus YIL147C, strain SLN1, stronger effect = lower value",0.916
same,normalized growth,"locus YJL095W, strain BCK1, stronger effect = lower value",0.266 (active)
same,normalized growth,"locus YJL128C, strain PBS2, stronger effect = lower value",0.994
same,normalized growth,"locus YJL157C, strain FAR1, stronger effect = lower value",0.884
same,normalized growth,"locus YJR016C, strain ILV3, stronger effect = lower value",0.911
same,normalized growth,"locus YJR066W, strain TOR1 (second series), stronger effect = lower value",0.905
same,normalized growth,"locus YJR066W, strain TOR1, stronger effect = lower value",0.767
same,normalized growth,"locus YKL048C, strain ELM1, stronger effect = lower value",0.912
same,normalized growth,"locus YKL067W, strain YNK1, stronger effect = lower value",0.897
same,normalized growth,"locus YKL101W, strain HSL1, stronger effect = lower value",0.83
same,normalized growth,"locus YKL193C, strain SDS22, stronger effect = lower value",0.92
same,normalized growth,"locus YKL203C, strain TOR2, stronger effect = lower value",0.783
same,normalized growth,"locus YLR113W, strain HOG1, stronger effect = lower value",0.656 (active)
same,normalized growth,"locus YLR133W, strain CKI1, stronger effect = lower value",0.902
same,normalized growth,"locus YLR403W, strain SFP1, stronger effect = lower value",0.859
same,normalized growth,"locus YML070W, strain DAK1, stronger effect = lower value",0.846
same,normalized growth,"locus YMR001C, strain CDC5, stronger effect = lower value",0.917
same,normalized growth,"locus YMR205C, strain PFK2 (second series), stronger effect = lower value",0.894
same,normalized growth,"locus YMR277W, strain FCP1, stronger effect = lower value",0.921
same,normalized growth,"locus YNL006W, strain LST8, stronger effect = lower value",0.915
same,normalized growth,"locus YNL020C, strain ARK1, stronger effect = lower value",0.905
same,normalized growth,"locus YNL161W, strain CBK1, stronger effect = lower value",0.924
same,normalized growth,"locus YNL183C, strain NPR1, stronger effect = lower value",0.774
same,normalized growth,"locus YNL207W, strain RIO2, stronger effect = lower value",0.905
same,normalized growth,"locus YNL222W, strain SSU72, stronger effect = lower value",0.917
same,normalized growth,"locus YNL307C, strain MCK1 (second series), stronger effect = lower value",0.826
same,normalized growth,"locus YOL078W, strain AVO1, stronger effect = lower value",0.924
same,normalized growth,"locus YOL136C, strain PFK27, stronger effect = lower value",0.869
same,normalized growth,"locus YOR061W, strain CKA2, stronger effect = lower value",0.818
same,normalized growth,"locus YOR119C, strain RIO1, stronger effect = lower value",0.805
same,normalized growth,"locus YOR231W, strain MKK1, stronger effect = lower value",0.631
same,normalized growth,"locus YOR329C, strain SCD5, stronger effect = lower value",0.917
same,normalized growth,"locus YPL031C, strain PHO85, stronger effect = lower value",0.832
same,normalized growth,"locus YPL153C, strain RAD53, stronger effect = lower value",0.723
same,normalized growth,"locus YPL204W, strain HRR25, stronger effect = lower value",0.834
same,normalized growth,"locus YPL209C, strain IPL1, stronger effect = lower value",0.921
same,normalized growth,"locus YPL256C, strain CLN2, stronger effect = lower value",0.785 (active)
same,normalized growth,"locus YPR025C, strain CCL1, stronger effect = lower value",0.919
same,normalized growth,"locus YPR106W, strain ISR1, stronger effect = lower value",0.958
same,normalized growth,"locus YPR111W, strain DBF20, stronger effect = lower value",0.99
same,normalized growth,"strain NNK1, stronger effect = lower value",0.945
same,normalized growth,"strain TSCII, stronger effect = lower value",0.911
